According to PubChem BioAssay (NCI):
Compounds without any hit were thinned out: in the full panel of roughly 83,000, 20% have a hit.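 Each cell line was grown in a 96-well plate and treated with one concentration of compound for 48 hours. Values below 10 were considered active.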 A number with no mark means an inactive call. Activity calls are given as the source filed them.

Legend:
Test in all cases: NCI-60 one-dose screen, 48 h (100 = growth as untreated, 0 = no growth, -100 = all killed)
Conditions in all cases: 10 µM unless noted
RPMI-8226 leukemia = test system: RPMI-8226 leukemia
OVCAR-8 ovarian = test system: OVCAR-8 ovarian
OVCAR-4 ovarian = test system: OVCAR-4 ovarian
SK-OV-3 ovarian = test system: SK-OV-3 ovarian
IGROV1 ovarian = test system: IGROV1 ovarian
OVCAR-3 ovarian = test system: OVCAR-3 ovarian
HS 578T breast = test system: HS 578T breast
NCI/ADR-RES ovarian = test system: NCI/ADR-RES ovarian
T-47D breast = test system: T-47D breast

Structure (SMILES) | growth (RPMI-8226 leukemia) | growth (OVCAR-8 ovarian) | growth (OVCAR-4 ovarian) [%] | growth (SK-OV-3 ovarian) | growth (IGROV1 ovarian) | growth (OVCAR-3 ovarian) | growth (HS 578T breast) | growth (NCI/ADR-RES ovarian) [%] | growth (T-47D breast)
[Cl][Ru].c1ccc(-c2cc(-c3ccccn3)nc(-c3ccccn3)c2)cc1.c1ccc(-c2ccnc3c2ccc2c(-c4ccccc4)ccnc23)cc1 | -41.8% (active) | -65.5% (active) | 15.6 | -12.1% (active) | -59.2% (active) | -64.2% (active) | -15.1% (active) | 93.7 | -11.4% (active)
N[C@@H](Cc1cn(-c2c3ccccc3nc3ccccc23)nn1)C(=O)O | 99.9% | 103% | 101 | 87.7% | 97.5% | – | 99.8% | 105 | 96.2%
CCOC(=O)c1sc(N)c(C(=O)OCC)c1C | 42.3% | 65.1% | 62 | – | 56.9% | 70.5% | 30.9% | – | 7.83% (active)
C=CCn1c(SCC(=O)c2ccccc2)nnc1-c1c[nH]c2ccccc12 | 86.6% | 95.4% | 97.5 | 120% | 88.4% | 115% | 97% | 97.4 | 95%
O=C(N/N=C/c1ccc([N+](=O)[O-])s1)c1[nH]c2ccc(Br)cc2c1-c1ccccc1 | 0.935% (active) | -8.62% (active) | 55.9 | 45.8% | 24.4% | 24.1% | 11.6% | 17.3 | 59.7%
COc1cc(/C=C/C(=O)c2ccc(C(F)(F)F)cc2)ccc1Oc1nc(NCCO)nc(N2CCOCC2)n1 | -16.1% (active) | 95.9% | 96 | 101% | 92.5% | 109% | 82% | 96.7 | 83.5%
